# Values joined by “and” are separate entries in the source; they are usually repeats but may differ in a detail not shown here. Equal values may be shown once. Records with an inconclusive call do not appear. More than one record can exist for a structure, and the calls need not agree. Active and inactive are the calls of the source. The calls were made as follows, unless noted: active = hit-call score of the fitted dose curve at least 0.9, where 1 is the maximum; inconclusive = response in the unintended direction; inactive = score below 0.9.
# Assays:
# [1] = biological target: bovine Estrogen Receptor (ER), ESR1 (gene 407238) (UniProt P49884); assay: NVS_NR_bER: NovaScreen (NVS) Nuclear Receptor Binding Assay for bovine Estrogen Receptor (ER) (AID 2283345);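 also: actives lower the bound radioligand count which means they displace the ER ligand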
# Chain of bovine Estrogen Receptor (ER), ESR1 (gene 407238) (P49884 whole entry, looked up): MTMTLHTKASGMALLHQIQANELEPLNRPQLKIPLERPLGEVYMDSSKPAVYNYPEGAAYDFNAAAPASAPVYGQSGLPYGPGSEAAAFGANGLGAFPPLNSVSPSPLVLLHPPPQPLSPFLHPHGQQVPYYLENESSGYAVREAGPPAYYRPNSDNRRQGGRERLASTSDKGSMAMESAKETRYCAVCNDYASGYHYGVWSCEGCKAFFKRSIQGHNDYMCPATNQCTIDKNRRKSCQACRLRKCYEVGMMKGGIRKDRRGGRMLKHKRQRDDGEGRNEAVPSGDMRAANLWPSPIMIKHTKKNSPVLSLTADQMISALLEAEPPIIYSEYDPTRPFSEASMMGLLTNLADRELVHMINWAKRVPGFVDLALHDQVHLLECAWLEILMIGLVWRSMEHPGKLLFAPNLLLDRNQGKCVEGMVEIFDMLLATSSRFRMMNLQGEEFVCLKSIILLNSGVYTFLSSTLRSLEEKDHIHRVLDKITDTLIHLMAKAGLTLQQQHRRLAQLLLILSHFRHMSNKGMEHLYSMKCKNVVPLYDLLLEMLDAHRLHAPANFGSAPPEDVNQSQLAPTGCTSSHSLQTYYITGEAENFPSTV
# In short: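 Scintillation counting of displaced radioligand gave the readout; bovine uterine membrane extract supplied the receptor. Measured 18 h post-dose, normalized to DMSO baseline. Single 25 uM duplicate screen preceded concentration-response follow-up.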
# [2] = biological target: Estrogen receptor (Homo sapiens) (UniProt P03372); assay: NVS_NR_hER: NovaScreen (NVS) Nuclear Receptor Binding Assay for human Estrogen Receptor (ER) (AID 2283348)
# Chain of Estrogen receptor (Homo sapiens) (P03372 whole entry, looked up): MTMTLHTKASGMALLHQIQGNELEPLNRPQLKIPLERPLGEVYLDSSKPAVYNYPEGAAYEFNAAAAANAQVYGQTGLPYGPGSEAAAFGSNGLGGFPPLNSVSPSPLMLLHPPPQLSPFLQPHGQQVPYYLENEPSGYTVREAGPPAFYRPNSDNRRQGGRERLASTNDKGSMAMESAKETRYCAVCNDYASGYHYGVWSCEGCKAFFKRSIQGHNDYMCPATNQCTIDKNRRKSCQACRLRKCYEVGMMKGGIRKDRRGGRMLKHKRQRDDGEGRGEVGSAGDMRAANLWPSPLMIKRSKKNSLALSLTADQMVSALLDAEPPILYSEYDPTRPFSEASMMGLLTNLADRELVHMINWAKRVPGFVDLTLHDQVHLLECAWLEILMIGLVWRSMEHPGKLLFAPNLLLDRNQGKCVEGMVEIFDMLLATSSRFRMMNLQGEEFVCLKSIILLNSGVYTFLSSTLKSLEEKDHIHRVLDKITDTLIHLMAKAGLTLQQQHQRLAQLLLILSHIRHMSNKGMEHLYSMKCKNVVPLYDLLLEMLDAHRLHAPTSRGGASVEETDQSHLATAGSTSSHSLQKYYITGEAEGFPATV
# In short: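 Radiodetection of ligand displacement in a lysate-based, cell-free format using MCF7 extracts, read at 18 hours. Duplicate 25 uM primary testing, then concentration series for actives.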
# [3] = CCTE_Harrill_HTTr_Viability_MCF7: CCTE's 6-hour Cell Viability Assessment for the High-Throughput Transcriptomics (HTTr) Platform, in MCF-7 cells cultured in DMEM + 10% fetal bovine serum, Harrill Lab (AID 2284010; active = hit-call score of the fitted dose curve at least 0.9, where 1 is the maximum; inactive = score below 0.9)
# In short: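 Read-out is propidium iodide gain of signal by high-content imaging, reflecting membrane integrity loss. Measurements are taken 6 h after dosing, eight concentrations per chemical, with DMSO serving as baseline for bidirectional curve fitting.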
# [4] = CCTE_Harrill_HTTr_Apoptosis_MCF7: CCTE's 6-hour Apoptosis Assessment for the High-Throughput Transcriptomics (HTTr) Platform, in MCF-7 cells cultured in DMEM + 10% fetal bovine serum, Harrill Lab (AID 2284011; active = hit-call score of the fitted dose curve at least 0.9, where 1 is the maximum; inactive = score below 0.9)
# In short: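 Apoptosis in MCF-7 cells grown in DMEM with 10% fetal bovine serum was scored after a six hour exposure by high content imaging of caspase-3/7 activation (CellEvent Caspase 3/7 Green), with DMSO serving as negative control and baseline.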
# [5] = TOX21_p53_BLA_p2_viability: Viability Assessment in the Tox21 HCT-116 p53 Agonism Beta-lactamase Assay, Phase 2 (AID 2283591);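 also: compound exposure lasted 16 h at 37 °C; actives lower the ATP signal meaning cytotoxicity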
# In short: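 HCT-116 p53-bla cells (4000/well) rested 5 h at 37C, then received compounds in DMSO (217-fold dilution) for 16 h at 37C, 5% CO2. After the CCF4 read, CellTiter-Glo was added; ATP luminescence was read after 30 min at room temperature.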
# [6] = biological target: Cellular tumor antigen p53 (Homo sapiens) (UniProt P04637); assay: TOX21_p53_BLA_p2_ratio: Tox21 HCT-116 p53 Agonism Beta-lactamase Assay, Ratio, Phase 2 (AID 2283592)
# Chain of Cellular tumor antigen p53 (Homo sapiens) (P04637 whole entry, looked up): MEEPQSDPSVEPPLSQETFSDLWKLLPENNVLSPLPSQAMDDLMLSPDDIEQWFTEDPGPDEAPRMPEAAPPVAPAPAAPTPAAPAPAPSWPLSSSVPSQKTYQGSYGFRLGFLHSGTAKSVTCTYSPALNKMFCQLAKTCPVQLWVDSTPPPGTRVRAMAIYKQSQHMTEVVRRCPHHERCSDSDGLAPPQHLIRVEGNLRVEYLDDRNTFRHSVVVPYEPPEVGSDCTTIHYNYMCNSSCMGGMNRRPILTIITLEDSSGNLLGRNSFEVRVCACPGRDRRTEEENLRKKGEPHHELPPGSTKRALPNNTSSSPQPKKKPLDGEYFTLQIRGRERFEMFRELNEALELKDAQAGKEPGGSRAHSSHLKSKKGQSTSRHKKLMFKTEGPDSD
# In short: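 DMSO-normalized, positive-direction endpoint derived from the 460 nm/530 nm FRET ratio in HCT116 p53 beta-lactamase reporter cells exposed 16 h at 37C and loaded with CCF4-AM for 2 h.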
# [7] = TOX21_p53_BLA_p3_viability: Viability Assessment in the Tox21 HCT-116 p53 Agonism Beta-lactamase Assay, Phase 3 (AID 2283593);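 also: cells exposed to compound for 16 h before reading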
# In short: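 HCT-116 cells (4000/well) rested 5 h at 37C, then got DMSO compounds by pin tool (217-fold dilution) for 16 h at 37C, 5% CO2. After the bla read, CellTiter-Glo was added and luminescence read at 30 min, room temperature.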
# [8] = biological target: Cellular tumor antigen p53 (Homo sapiens) (UniProt P04637); assay: TOX21_p53_BLA_p3_ratio: Tox21 HCT-116 p53 Agonism Beta-lactamase Assay, Ratio, Phase 3 (AID 2283596)
# In short: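 Cells were seeded at 4000/well, rested 5 h at 37C, then dosed with DMSO compound solutions (217-fold dilution) for 16 h. CCF4-AM substrate was loaded for 2 h at room temperature, and the 460/530 nm emission ratio was fitted for gain of signal versus DMSO.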
# [9] = TOX21_p53_BLA_p4_viability: Viability Assessment in the Tox21 HCT-116 p53 Agonism Beta-lactamase Assay, Phase 4 (AID 2283597);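 also: hits lower the luminescence signal meaning cytotoxicity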
# In short: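 In this multiplexed secondary endpoint, HCT116 cells (4000 per well, compound at 5 h, 16 h treatment) received CellTiter-Glo after the beta-lactamase read. Luminescence after 30 min RT reflects ATP, and falling signal marks cytotoxicity.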
# [10] = biological target: Cellular tumor antigen p53 (Homo sapiens) (UniProt P04637); assay: TOX21_p53_BLA_p5_ratio: Tox21 HCT-116 p53 Agonism Beta-lactamase Assay, Ratio, Phase 5 (AID 2283599)
# In short: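 HCT-116 cells carrying a p53-inducible beta-lactamase reporter were seeded at 4000 cells/well and dosed after 5 h with compound in DMSO (217-fold dilution). After 16 h at 37C, CCF4-AM substrate was added for 2 h, and the 460/530 nm emission ratio was scored as gain-of-signal versus DMSO.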
# [11] = TOX21_p53_BLA_p5_viability: Viability Assessment in the Tox21 HCT-116 p53 Agonism Beta-lactamase Assay, Phase 5 (AID 2283600)
# In short: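 Here cell health was gauged by ATP levels in wells holding 4000 cells, each treated 16 h with DMSO-delivered compounds at 217-fold dilution; reduced luminescence marked toxicity.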
# [12] = biological target: Cellular tumor antigen p53 (Homo sapiens) (UniProt P04637); assay: TOX21_p53_BLA_p4_ratio: Tox21 HCT-116 p53 Agonism Beta-lactamase Assay, Ratio, Phase 4 (AID 2283601)
# In short: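 HCT116 cells carrying an inducible beta-lactamase reporter were plated at 4000 cells/well, rested 5 h, then exposed to compounds in DMSO (217-fold dilution) for 16 h at 37C. CCF4-AM substrate was loaded 2 h at room temperature; 460/530 nm emission ratio scored gain-of-signal versus DMSO.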
smiles,measurement,setting,value
Oc1ccc2c(c1)Cc1ccccc1-2,AC50,[1],36.3 µM (active)
same,AC50,[2],25 µM (active)
same,outcome,[3],inactive
same,outcome,[4],inactive
O=[Se](O)O,AC50,[5],7.1 µM (active)
same,outcome,[5],inactive
same,AC50,[6],1.79 µM (active)
same,outcome,[6],inactive
same,AC50,[7],13.3 µM (active)
same,outcome,[7],inactive
same,AC50,[8],0.548 µM (active)
same,outcome,[8],inactive
same,AC50,[9],26 µM (active)
same,outcome,[9],inactive
same,AC50,[10],2.46 µM (active)
same,outcome,[10],inactive
same,outcome,[11],inactive
same,AC50,[12],4.23 µM (active)
same,outcome,[12],inactive
CCCCCCCCOCCCN,outcome,[2],inactive
same,outcome,[5],inactive
same,outcome,[6],inactive
same,outcome,[8],inactive
same,outcome,[9],inactive
same,outcome,[10],inactive
same,outcome,[11],inactive
same,outcome,[12],inactive
COc1ccc2cc3[n+](cc2c1OC)CCc1cc2c(cc1-3)OCO2,AC50,[5],20.8 µM (active)
same,outcome,[5],inactive
same,AC50,[6],4.58 µM (active)
same,outcome,[6],inactive
same,AC50,[7],41.2 µM (active)
same,outcome,[7],inactive
same,outcome,[8],inactive
same,AC50,[9],28.5 µM (active)
same,outcome,[9],inactive
same,AC50,[10],66.7 µM (active)
same,outcome,[10],inactive
same,outcome,[11],inactive
same,AC50,[12],53.1 µM (active)
same,outcome,[12],inactive
CCN(CC)CCOC(=O)C(c1ccccc1)c1ccccc1,outcome,[5],inactive
CCN(Cc1cccc(S(=O)(=O)O)c1)c1ccccc1,outcome,[2],inactive
same,outcome,[5],inactive
same,outcome,[8],inactive
same,outcome,[9],inactive
same,outcome,[10],inactive
CC(C)CC(=O)C1C(=O)c2ccccc2C1=O,outcome,[2],inactive
same,outcome,[5],inactive
same,outcome,[8],inactive
same,outcome,[10],inactive
same,outcome,[11],inactive
same,outcome,[12],inactive
CC(=O)CCc1ccc(OC(C)=O)cc1,outcome,[2],inactive
same,outcome,[5],inactive
same,outcome,[6],inactive
same,outcome,[7],inactive
same,outcome,[9],inactive
same,outcome,[10],inactive
same,outcome,[12],inactive
SC1CCCC1,outcome,[2],inactive
CCN(CC)c1ccc(N=Nc2ccc(S(=O)(=O)N(C)C)cc2)c(S(=O)(=O)NCC[n+]2ccccc2)c1,outcome,[5],inactive
COc1ccc(COC=O)cc1,outcome,[1],inactive
CC(C)(C)c1ccc(C(O)CCCN2CCC(C(O)(c3ccccc3)c3ccccc3)CC2)cc1 (stereo unspecified),AC50,[5],34.4 µM (active)
same,outcome,[5],inactive
same,AC50,[6],42.7 µM (active)
same,AC50,[7],37.9 µM (active) and 31.8 µM (active)
same,AC50,[8],43.3 µM (active) and 39.2 µM (active)
same,AC50,[9],32.4 µM (active)
same,outcome,[9],inactive
same,outcome,[10],inactive
same,outcome,[11],inactive
same,AC50,[12],42.2 µM (active)
same,outcome,[12],inactive
C[C@H](CCC(=O)O)[C@H]1CC[C@H]2[C@@H]3CC[C@@H]4C[C@H](O)CC[C@]4(C)[C@H]3C[C@H](O)[C@]12C,AC50,[5],80.9 µM (active)
same,outcome,[5],inactive
same,AC50,[6],85.4 µM (active)
same,outcome,[6],inactive
same,AC50,[7],73.6 µM (active)
same,outcome,[7],inactive
same,AC50,[8],87.3 µM (active)
same,outcome,[8],inactive
same,AC50,[9],75.1 µM (active) and 36.4 µM (active)
same,AC50,[10],86.7 µM (active)
same,outcome,[10],inactive
same,AC50,[11],84.4 µM (active)
same,outcome,[11],inactive
same,AC50,[12],87.2 µM (active)
same,outcome,[12],inactive
Cc1cc(Br)ccc1NC(=O)CCl,outcome,[2],inactive
same,AC50,[5],69.3 µM (active)
same,AC50,[6],23.2 µM (active)
same,AC50,[7],46.1 µM (active)
same,AC50,[8],13.3 µM (active)
same,AC50,[9],58.3 µM (active)
same,AC50,[10],13.3 µM (active)
same,AC50,[11],46.1 µM (active)
same,AC50,[12],25.3 µM (active)
O=S(=O)(O)c1cc(Cl)c(Cl)cc1Cl,outcome,[1],inactive
same,outcome,[2],inactive
same,outcome,[5],inactive
same,outcome,[9],inactive
same,outcome,[10],inactive
C[C@H](CCC(=O)O)[C@H]1CC[C@H]2[C@@H]3[C@H](O)C[C@@H]4C[C@H](O)CC[C@]4(C)[C@H]3CC[C@]12C,AC50,[5],78.5 µM (active)
same,outcome,[5],inactive
same,outcome,[6],inactive
same,outcome,[7],inactive
same,outcome,[8],inactive
same,AC50,[9],87.1 µM (active)
same,outcome,[9],inactive
same,outcome,[10],inactive
same,outcome,[12],inactive
CCOc1nc2cccc(C(=O)OC(C)OC(=O)OC3CCCCC3)c2n1Cc1ccc(-c2ccccc2-c2nn[nH]n2)cc1 (stereo unspecified),outcome,[2],inactive
same,AC50,[5],8.23 µM (active)
same,AC50,[6],14 µM (active)
same,AC50,[7],13 µM (active)
same,AC50,[8],34 µM (active)
same,AC50,[9],13.4 µM (active)
same,AC50,[10],15.7 µM (active)
same,AC50,[11],7.02 µM (active)
same,AC50,[12],24.4 µM (active)
same,outcome,[3],inactive
same,outcome,[4],inactive
Oc1c(I)cc(Cl)c2cccnc12,AC50,[5],8.67 µM (active)
same,outcome,[5],inactive
same,AC50,[6],7.99 µM (active)
same,outcome,[6],inactive
same,AC50,[7],12.7 µM (active)
same,outcome,[7],inactive
same,outcome,[8],inactive
same,AC50,[9],4.52 µM (active) and 18.6 µM (active)
same,AC50,[10],7.84 µM (active)
same,outcome,[10],inactive
same,outcome,[11],inactive
same,outcome,[12],inactive
CC(=O)Oc1ccccc1C(=O)Nc1ncc([N+](=O)[O-])s1,AC50,[5],10.7 µM (active)
same,outcome,[5],inactive
same,AC50,[6],2.61 µM (active) and 14.1 µM (active)
same,AC50,[7],4.46 µM (active) and 6.54 µM (active)
same,AC50,[8],1.19 µM (active) and 15.5 µM (active)
same,AC50,[9],12.7 µM (active)
same,outcome,[9],inactive
same,AC50,[10],3.18 µM (active) and 22.4 µM (active)
same,AC50,[11],10.7 µM (active)
same,outcome,[11],inactive
same,AC50,[12],5.33 µM (active)
same,outcome,[12],inactive
Cc1oc(C)c(C(=O)Nc2ccccc2)c1C,outcome,[2],inactive
same,outcome,[5],inactive
same,outcome,[6],inactive
same,outcome,[7],inactive
same,outcome,[8],inactive
same,outcome,[9],inactive
same,outcome,[10],inactive
same,outcome,[11],inactive
same,outcome,[12],inactive
C=CCN1CCc2nc(N)sc2CC1,outcome,[5],inactive
same,outcome,[6],inactive
CC(=O)O[C@]1(C(C)=O)CC[C@H]2[C@@H]3C=C(Cl)C4=CC(=O)CC[C@]4(C)[C@H]3CC[C@@]21C,outcome,[5],inactive
same,AC50,[6],43.1 µM (active)
same,outcome,[6],inactive
same,outcome,[7],inactive
same,AC50,[8],72.5 µM (active)
same,outcome,[8],inactive
same,AC50,[9],21.8 µM (active)
same,outcome,[9],inactive
same,outcome,[10],inactive
same,outcome,[11],inactive
same,AC50,[12],38 µM (active)
same,outcome,[12],inactive
C=C1CC[C@H](O)C/C1=C/C=C1\CCC[C@]2(C)[C@@H]([C@H](C)CCCC(C)C)CC[C@@H]12,AC50,[5],77.7 µM (active)
same,outcome,[5],inactive
same,outcome,[6],inactive
same,AC50,[7],63.2 µM (active) and 34.4 µM (active)
same,outcome,[8],inactive
same,AC50,[9],45.7 µM (active) and 37.2 µM (active)
same,outcome,[10],inactive
same,AC50,[11],73.6 µM (active)
same,outcome,[11],inactive
same,AC50,[12],76.7 µM (active)
same,outcome,[12],inactive

# From PubChem BioAssay (EPA / NIEHS)
